Reference: PubChem BioAssay AID2685 (National Center for Advancing Translational Sciences (NCATS), 2010)
Hit rate of the full screen: of about 320,000 compounds, about 2,100 (0.66%) were called active. Inconclusive results (about 53%) are left out. The sample holds actives, similar compounds and a random draw of the others, so the mix is not that of the screen. Calls come from the whole dose curve; as a rule, active = well fitted inhibition curve with a large enough effect in the signal ratio, with a control signal flat (not every such curve was filed as active); inconclusive = small, poorly fitted or top-dose-only effect, or effect the other way, or a change in a side signal; inactive = flat fitted curve, though single readings scatter; the % refers to the signal ratio.

Experiment: qHTS Assay for Lipid Storage Modulators in Drosophila S3 Cells;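 for cell number change: cells counted by Cell Tracker Red CMTPX staining in the red channel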; for lipid storage change, negative = inhibition: % is set by controls: 0 for no effect and ±100 for the full control effect
Settings: BODIPY lipid droplet fluorescence, 18-24 h, cells fed with added oleic acid; cell number change: measured here: cell count max response; series mostly up to 46.1 µM; lipid storage change, negative = inhibition: at the top concentration
In short: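 Drosophila S3 cells got compounds at several concentrations plus oleic acid (400 uM solution). Laser-scanning cytometry with 488 nm excitation read lipid droplets at 500-530 nm and cells at 575-640 nm. Percent activity was relative to 20 uM Triacsin C.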
Potency is the fitted concentration of half-maximal effect.

Row | SMILES | lipid storage change, negative = inhibition | cell number change [%] | outcome | Potency
1 | C/C(=N\NC(=O)c1ccn(C)n1)c1ccc(NC(=O)C2CCC2)cc1 | – | -21.2 | – | 13 µM (active)
2 | CC(OC(=O)C1=Cc2ccccc2OC1)C(=O)NCc1ccco1 (stereo not given) | – | – | inactive | –
3 | Cc1cc(C)cc(NC(=O)N2CCCC2C(=O)NCc2ccco2)c1 (stereo not given) | 17.2% (inactive) | 4.2 | – | –
4 | COc1ccc(OCC(=O)NCCCn2ccnc2)cc1 | 19.8% (inactive) | 17.2 | – | –
5 | Cc1ccc(C(=O)N[C@H](C(=O)OCc2cc(=O)n3c(n2)sc2ccccc23)C(C)C)cc1 | -0.413% (inactive) | -15.4 | – | –
6 | O=C(O)c1cccnc1NC1CCCC1 | – | -16 | – | 20.6 µM (active)
7 | CCC(C)NC(=O)C(=O)NCc1ccccn1 (stereo not given) | – | 4.8 | inactive | –
8 | CCCNC(=O)c1ccc2c(c1)S(=O)(=O)c1ccccc1C2=O | -27.4% (inactive) | 6.31 | – | –
9 | COC(=O)c1ccc(CN2CCC(CO)(Cc3cccc(OC)c3)CC2)cc1 | – | 1.63 | inactive | –
10 | CC(C)N(Cc1nnc(-c2ccc(Cl)cc2)o1)C(=O)c1cc2ccccc2o1 | – | -8.15 | inactive | –
11 | O=C(CSc1nnc(-c2ccncc2)n1CC1CCCO1)Nc1ccccc1Cl (stereo not given) | 6.87% (inactive) | 2.31 | – | –
12 | Cc1noc(C)c1COc1ccc(C(=O)NCCc2ccc(S(N)(=O)=O)cc2)cc1 | 23% (inactive) | 9.63 | – | –
13 | CCCNC(=O)Nc1nc(CC(=O)OCC)cs1 | -0.813% (inactive) | -16.9 | – | –
14 | Cc1ccc(S(=O)(=O)NNC(=O)C2CCN(S(=O)(=O)c3ccc(C)cc3)CC2)cc1 | -9.5% (inactive) | 1.57 | – | –
15 | CC(=O)Nc1ccc(S(=O)(=O)NC2=C(N3CCN(c4ccc(F)cc4)CC3)C(=O)c3ccccc3C2=O)cc1 | – | 3.49 | inactive | –
16 | CCN1CCCC1CNC(=O)C(=O)NC (stereo not given) | – | 1.27 | inactive | –
17 | CCOC(=O)c1sc2ccc(S(=O)(=O)N3CCOCC3)cc2c1N | -16.1% (inactive) | -11.9 | – | –
18 | CCC1C(=O)N=C(SCC(=O)Nc2ccc(S(N)(=O)=O)cc2)NC1=O (stereo not given) | – | -37.4 | – | 6.51 µM (active)
19 | COc1cccc(-c2cc(C(=O)N/N=C/c3ccco3)c3ccccc3n2)c1 | – | – | inactive | –
20 | CC(=O)c1c(C)n(CC(=O)NCc2ccc3c(c2)OCO3)c2ccccc12 | – | – | inactive | –
21 | CCOC(=O)c1c(NC(=O)c2cccnc2)sc(C(C)=O)c1C | 2.48% (inactive) | 5.18 | – | –
22 | Cc1cc(C(=O)CCC(=O)Nc2ncccc2O)c(C)s1 | – | 23.7 | inactive | –
23 | CCOC(=O)c1c(NC(=O)Cn2cnc([N+](=O)[O-])n2)sc2c1CCC(C)C2 (stereo not given) | 6.52% (inactive) | 2.74 | – | –

Row | SMILES | lipid storage change, negative = inhibition | cell number change [%] | outcome | Potency
24 | COc1cc(S(=O)(=O)N(Cc2cccnc2)Cc2cccc(OC)c2OC)ccc1-n1cnnn1 | -2.65% (inactive) | -1.62 | – | –
25 | CCN(CC)C(=O)c1ccc(-c2cccs2)s1 | – | 3.13 | inactive | –
26 | Cc1cccc(C(=O)Nc2nnc(S(=O)(=O)N3CCOCC3)s2)c1 | -27.6% (inactive) | -0.612 | – | –
27 | COc1cccc(NC2=NC3(CCCCC3)N=C(N)N2)c1 | – | 5.89 | – | 6.51 µM (active)
28 | CCOc1ccc(CCNC(=O)C2CCN(c3nn4c(=O)cc(C)nc4s3)CC2)cc1OCC | – | 3.17 | – | 5.8 µM (active)
29 | O=C(NC1CCN(S(=O)(=O)c2ccc(F)cc2)CC1)C1CCCCC1 | – | -18.1 | – | 5.17 µM (active)
30 | O=S(=O)(c1ccccc1)c1nnn2c1nc(NC1CCN(Cc3ccccc3)CC1)c1ccccc12 | 9.25% (inactive) | 0.895 | – | –
31 | Nc1nc(SCc2nnc(SCC(=O)O)n2-c2ccccc2)nc2sc3c(c12)CCCC3 | – | 3.22 | – | 23.1 µM (active)
32 | Cc1cc(NC(=O)Cn2nc3c(cc2=O)CCCC3)ccc1Br | 24.1% (inactive) | 19.1 | – | –
33 | O=C(N1CCN=C1SCc1cccnc1)C12CC3CC(CC(C3)C1)C2 | – | – | inactive | –
34 | CCCCCCCc1c(O)nc(SCCN2CCOCC2)[nH]c1=O | 15% (inactive) | 2 | – | –
35 | COc1ccc(Nc2ncc(C#N)c(N)n2)c(OC)c1 | -12.5% (inactive) | 3.36 | – | –
36 | Cc1cc(=O)oc(C)c1C(=O)NCCCN1CCN(c2ccc(F)cc2)CC1 | – | 2.43 | inactive | –
37 | CCC(=O)Nc1ccc(NC(=O)CSc2nnc(-c3ccco3)n2C)cc1 | -25.5% (inactive) | 8.55 | – | –
38 | CC(=O)Nc1nc2cc([N+](=O)[O-])ccc2s1 | 5.34% (inactive) | -7.82 | – | –
39 | O=C(Cn1c(-c2ccccc2)c[n+]2ccsc12)c1ccc(Br)cc1 | 21.2% (inactive) | – | – | –
40 | COC(C(=O)Nc1ccnn1C1CCN(Cc2ccc(C)s2)CC1)c1ccccc1 (stereo not given) | 4.04% (inactive) | -1.51 | – | –
41 | CCCN(CC(=O)Nc1ccccc1C)C(=O)c1ccc(-c2ccc([N+](=O)[O-])cc2)o1 | – | – | – | 11.6 µM (active)
42 | O=C(O)C1CCCCC1C(=O)NCCc1cccc(Cl)c1 (stereo not given) | – | -1.17 | inactive | –
43 | O=S(=O)(c1cccc2nsnc12)N1CCN(C/C=C/c2ccccc2)CC1 | 24.3% (inactive) | 7.87 | – | –
44 | COc1ccc(C(O)(C(=O)NNc2ccc(C)cc2)c2cccs2)cc1 (stereo not given) | – | 10.5 | – | 32.6 µM (active)
45 | CCn1ccnc1CN1CCC(n2nccc2NC(=O)CCc2ccccc2)CC1 | -5.74% (inactive) | -1.05 | – | –
46 | Clc1ccc2c(N/N=C/c3cccnc3)ccnc2c1 | – | – | inactive | –
